High-throughput results from PubChem BioAssay.
The list is not random: actives were taken first. Their share in the collection is about 10%.
KB-3-1 cytotox – KB-3-1 parental cell cytotoxicity | Potency, µM (titrated, usually from 46.1 µM), actives largely listed as cytotoxic | 1.4% of 400,000 active | KB-3-1 viability, CellTiter-Glo ATP luminescence, 72 h | AID 1347075; further: on the % scale 0 is the no-effect control and ±100 the full control effect; nearly all actives have a fitted effect of over 60% in size
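Parental KB-3-1 viability, qHTS format: 72 h compound exposure, 37 °C; CellTiter-Glo; media-only wells and DMSO plates as controls; concentration-effect fits on corrected data.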
Gal4-VP16 FLuc – Gal4-VP16 reporter inhibition counter-screen; Drosophila S2 Gal4-VP16 UAS-luciferase, luminescence, 20 h; Potency, µM (series often up to 53.6 µM), inactives show at the top dose activity, negative = inhibition, actives largely listed as inhibitors; 3.5% of 310,000 active; AID 2546;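 further: Gal4-VP16 expression switched on by copper sulfate through the metallothionein promoter; on the % scale 0 is the no-effect control and ±100 the full control effect; nearly all actives have a fitted effect of over 50% in size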
MCF10A rereplic – induces DNA re-replication in MCF 10a normal breast cells; MCF 10A DNA re-replication, Hoechst nuclear intensity, 48 h; 2.9% of 350,000 active; Potency, µM (doses to about 46.1 µM), for inactives: at the top dose activity, positive = re-replication, most hits filed as activators; further: % of control where 0% means no effect; nearly all actives have a fitted effect of over 50% in size
RORg inh – blocks mouse ROR gamma transcriptional activity; Drosophila S2 Gal4-RORgamma UAS-luciferase reporter, 20 h; Potency, µM (doses to about 53.6 µM), for the others: at the highest dose activity change, negative = inhibition, actives largely listed as inhibitors; 5.4% of 310,000 active; AID 2551; further: on the % scale 0 is the no-effect control and ±100 the full control effect; nearly all actives have a fitted effect of over 60% in size
Target sequence (P51450 whole entry, looked up, the tested form may be a part): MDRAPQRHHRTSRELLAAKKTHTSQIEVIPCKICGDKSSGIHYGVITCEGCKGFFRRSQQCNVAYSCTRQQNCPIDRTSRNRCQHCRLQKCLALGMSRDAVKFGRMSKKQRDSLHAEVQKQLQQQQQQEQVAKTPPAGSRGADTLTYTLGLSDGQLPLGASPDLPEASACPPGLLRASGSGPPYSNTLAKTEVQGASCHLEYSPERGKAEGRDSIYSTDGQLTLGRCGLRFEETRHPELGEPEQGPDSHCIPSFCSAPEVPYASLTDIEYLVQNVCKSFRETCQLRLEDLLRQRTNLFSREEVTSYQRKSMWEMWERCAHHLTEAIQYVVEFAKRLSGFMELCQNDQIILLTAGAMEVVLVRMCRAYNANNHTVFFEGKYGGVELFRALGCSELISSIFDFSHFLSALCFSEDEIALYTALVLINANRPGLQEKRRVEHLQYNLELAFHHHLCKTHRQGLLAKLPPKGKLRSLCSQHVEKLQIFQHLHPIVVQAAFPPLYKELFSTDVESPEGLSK
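In this cell-based reporter format, copper sulfate (700 uM final) drives Gal4–ROR gamma fusion expression from a metallothionein promoter in Drosophila Schneider cells; compounds preincubated 1 hr, reporter read after 20 hr at ambient temperature.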
KB-V1 cytotox – kills drug-selected multidrug resistant KB-V1 cells; KB-V1 MDR cells viability, CellTiter-Glo, 72 h; Potency, µM (doses to about 46.1 µM), actives largely listed as cytotoxic; 3.4% of 400,000 active; AID 1347076; further: on the % scale 0 is the no-effect control and ±100 the full control effect; nearly all actives have a fitted effect of over 60% in size
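Following 72 h at 37 degrees C with compound, KB-V1 cell viability was read by CellTiter-Glo luminescence, medium being phenol-red-free DMEM plus 10% FBS; concentration-response parameters came from normalized, curve-fitted qHTS data.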
SW480 rerep – inducers of DNA re-replication in SW480 colon cancer cells; SW480 DNA re-replication, Hoechst DNA content imaging, 48 h; Potency, µM (highest dose often 46.1 µM), inactives show at the top dose re-replication activation, hits mostly activators; 1.8% of 340,000 active; further: % of control where 0% means no effect; nearly all actives have a fitted effect of over 55% in size
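Treated cells incubate 48 hr (37 C, 5% CO2), are stained 40 min with Hoechst, and nuclear fluorescence is enumerated; a rise in nuclei with high DNA signal marks re-replication.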
The depositor's hits bear a star; i = inactive; ? = inconclusive; / = no result given; [ ] = dose if it differs, or a comment. The call rests on the fitted dose curve; in most records, active means well fitted curve in the direction sought with a large enough effect; inconclusive means small, poorly fitted or top-dose-only effect, or another doubt; inactive means no such curve, though single readings can be large; an effect the other way counts as inactive or inconclusive. Potency means the concentration at half of the fitted maximal effect.

SMILES	KB-3-1 cytotox	Gal4-VP16 FLuc	MCF10A rereplic	RORg inh	KB-V1 cytotox	SW480 rerep
O=C(NCc1cccs1)C1CC(c2ccccc2O)=NO1 (configuration not stated)	16.4µM*	?	18.4µM*	?	?	22.9%
COC(=O)c1ccccc1NC(=O)c1cccc(COc2ccccc2Cl)c1	?	-0.4%	2.59µM*	44.6%	?	?
O=C(COCc1cc(-c2cccs2)on1)Nc1cccc(Cl)c1Cl	i	/	/	/	i	/
COc1ccc(OC)c(CCNC(=O)CS(=O)(=O)Cc2nc(-c3ccc(C)cc3)oc2C)c1	i	5.4%	16.5%	-0.9%	?	-7.7%
CCOC(=O)Cn1nc(NC(=O)c2cc(OC)cc(OC)c2)cc1C	i	-5.9%	20.6µM*	-24.6%	i	-2.4%
COc1ccc(NS(=O)(=O)c2cc(NC(=O)[C@@H](NC(=O)c3ccccc3)C(C)C)ccc2C)cc1	8.2µM*	-20.4%	18.4µM*	?	?	?
Cc1cc(C)nc(N2CCCC(C(=O)NCCc3cccc(F)c3)C2)n1 (configuration not stated)	i	15.2%	-1.3%	14.5%	18.4µM*	-7.8%
COc1ccc(CNC(=O)CCS(=O)(=O)c2cc(Br)cc3c2N(C(=O)C2CC2)CC3)cc1	i	/	/	/	i	/
Cn1ncc2c(N3CCN(c4ccc(Cl)c(Cl)c4)CC3)ncnc21	i	-8.3%	10.9%	11.1%	2.31µM*	-3.5%
Cc1ccc2nc(NC(=O)CNS(=O)(=O)c3ccc(Br)s3)sc2c1	i	-4.1%	?	-30.3%	i	-12.0%
CCN(CC)S(=O)(=O)c1ccc(C(=O)OCC(=O)Nc2ccc(-c3nc4ccc(C)cc4s3)cc2)cc1	i	?	3.8%	0.398µM*	i	-7.1%
COc1ccc(-c2ccc3c(c2)O[C@@H](CN(C)C(=O)c2ccccc2F)[C@@H](C)CN([C@@H](C)CO)S3(=O)=O)cc1	i	/	/	/	i	/
Cc1ccc(NC(=O)C2CCCN(c3ncnc4c3nc3n4CCCCC3)C2)cc1Cl (configuration not stated)	?	-12.6%	8.4%	10.3%	?	?
COc1cc(-c2cc(C(=O)Nc3ccc(S(N)(=O)=O)cc3)c3ccccc3n2)cc(OC)c1OC	i	9.5%	?	35.9%	i	8.7%
NCCCC[C@H](NC(=O)[C@@H](Cc1ccccc1)NC(=O)[C@H](Cc1c[nH]c2ccccc12)NC(=O)[C@@H](CCCCN)NC(=O)[C@@H](Cc1c[nH]c2ccccc12)NC(=O)[C@@H](N)Cc1cnc[nH]1)C(N)=O	/	4.1%	/	12.3%	/	/
COc1ccc(NC(=O)COC(=O)Cn2cnc3ccccc32)cc1	i	/	-5.7%	/	i	-0.1%
COc1ccc(N2CCN(C(=S)Nc3cccc(OC)c3)CC2)cc1	i	-18.7%	5.7%	44.2%[1.91 µM]	i	5.0%
c1ccc(NC2=NCCN2CC2CCC2)cc1	i	/	-3.8%	/	?	-27.3%[9.22 µM]
Cc1cc2c(nc1C)CCCCN2C[C@H](C)O/N=C1/[C@H]2O[C@@H]2[C@@H](O)[C@H]2[C@H]1CCn1c(=O)n(-c3ccccc3)c(=O)n12	/	-4.8%[10 µM]	/	-3.3%[10 µM]	/	/
CC(C)(C)C(=O)Nc1ccccc1C(=O)Nc1ccccn1	i	0.8%	11.0%	37.1%	i	-9.5%
CC1CCC(NC(=O)CSc2nnc(-c3cccnc3)o2)CC1 (configuration not stated)	i	/	-0.2%	/	i	-2.1%
O=C(O)Cc1sc(Nc2ccccc2)nc1-c1ccccc1	i	/	/	/	i	/
CCN(Cc1ccccc1)C(=O)Cn1c(=O)n(-c2cccc(C)c2)c(=O)c2c1c1cc(C)ccc1n2C	i	/	/	/	i	/
COc1ccc(Cl)cc1NC(=O)Cn1ncc2c3ccccc3n(Cc3ccccc3)c2c1=O	i	/	/	/	i	/
O=S(=O)(c1ccc(Cl)c(NC(=S)N/N=C/c2ccc(O)cc2)c1)N1CCOCC1	?	6.31µM*	?	10µM*	20.6µM*	18.4µM*
SMILES	KB-3-1 cytotox	Gal4-VP16 FLuc	MCF10A rereplic	RORg inh	KB-V1 cytotox	SW480 rerep
S=C(Nc1ccc(Cl)cc1)c1nc2ccccc2s1	i	1.41µM*	?	0.316µM*	i	1.2%
CCN1CC2=C(OC(N)=C(C#N)C2c2ccccc2)/C(=C\c2ccccc2)C1 (configuration not stated)	?	4.0%	23.1µM*	15.7%	i	?
O=C(NC(=S)NNC(=O)c1ccccc1O)c1cccnc1	i	-1.4%	2.3%	-37.2%	?	-29.6%
COc1ccc2c(c1)CCc1c-2nc2ccccc2c1N1CCOCC1	?	?	16.4µM*	0.0%	?	?
O=S(=O)(c1ccc(Cl)nc1)N(Cc1ccccc1)Cc1ccccc1	i	-6.8%	?	5.6%	18.4µM*	-43.7%
Cc1nnc(SC(C)C(=O)Nc2ccc(S(=O)(=O)N3CCCCCC3)cc2)s1 (configuration not stated)	i	3.3%	13.7%	15.0%	16.4µM*	-2.5%
O=C(NC(=S)Nc1nc2ccc(F)cc2s1)c1ccco1	i	1.78µM*	-1.0%	0.794µM*	?	0.1%
Cc1csc(NC(=O)CSc2nnc(-c3cc(C)on3)o2)n1	i	14.1µM*	1.4%	14.1µM*	i	0.9%
CC1=Nc2cc(C(=O)NCCCOC(C)C)ccc2Sc2ccccc21	?	-3.9%[10 µM]	7.31µM*	24.4%	?	?
CCCCCCCCCCCCCCCC[n+]1ccc(C)cc1	1.64µM*	/	/	/	?	/
CC(C)c1ccc(NC(=S)NN2CCN(C)CC2)cc1	?	14.3%	6.4%	11.2µM*	i	-1.9%
Cc1[nH]n(-c2ccccc2)c(=O)c1N=Nc1ccc(C(N)=O)cc1	i	-6.7%	-6.5%	37.1%	i	-4.4%[9.22 µM]
O=C(Nc1ccccc1C(=O)N/N=C/c1ccc(F)cc1)c1ccccc1Br	i	?	4.3%	10µM*	25.9µM*	-10.0%
CCOc1ccc(/C=C(\C#N)C(=O)Nc2ccccn2)cc1	i	1.3%	7.8%	1.5%	i	-4.9%
CCN(CC)S(=O)(=O)c1ccc2c(c1)N(CC(=O)Nc1ccc(C)cc1C)C(=O)C1CCCN21 (configuration not stated)	i	/	/	/	i	/
Cn1c(CC(=O)Nc2ccc(Cl)c(Cl)c2)nnc1SCC(=O)Nc1nccs1	i	5.0%	-4.6%	3.2%	i	-6.0%
CCN(CC)S(=O)(=O)c1ccc(C(=O)Nc2nnc(-c3ccco3)o2)cc1	?	1.26µM*	1.2%	0.562µM*	?	?
Cc1ccc2c(CC(=O)N3CCN(c4cccc(Cl)c4)CC3)coc2c1	i	/	/	/	i	/
